{
  "source": "ChEMBL document CHEMBL1961873",
  "about": "“Compounds: GSK PKIS; Assays: Nanosyn kinase panel” (2012)",
  "key": {"[1]": {"target": "Sphingosine kinase 1 (Homo sapiens) (UniProt Q9NYA1)", "sequence (Q9NYA1 whole entry)": "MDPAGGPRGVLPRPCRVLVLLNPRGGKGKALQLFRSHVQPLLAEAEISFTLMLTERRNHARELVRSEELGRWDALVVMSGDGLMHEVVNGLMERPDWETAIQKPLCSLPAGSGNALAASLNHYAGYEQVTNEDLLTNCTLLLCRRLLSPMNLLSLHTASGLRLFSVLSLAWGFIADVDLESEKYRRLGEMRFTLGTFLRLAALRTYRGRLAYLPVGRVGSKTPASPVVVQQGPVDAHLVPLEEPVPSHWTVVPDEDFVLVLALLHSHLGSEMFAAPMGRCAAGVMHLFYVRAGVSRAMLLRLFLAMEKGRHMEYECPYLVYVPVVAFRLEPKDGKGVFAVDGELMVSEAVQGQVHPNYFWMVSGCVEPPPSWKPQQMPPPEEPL", "conditions": "at 1 µM"}, "[2]": {"target": "T1, Sphingosine kinase 2 (Homo sapiens) (UniProt Q9NRA0)", "T1 sequence (whole entry)": "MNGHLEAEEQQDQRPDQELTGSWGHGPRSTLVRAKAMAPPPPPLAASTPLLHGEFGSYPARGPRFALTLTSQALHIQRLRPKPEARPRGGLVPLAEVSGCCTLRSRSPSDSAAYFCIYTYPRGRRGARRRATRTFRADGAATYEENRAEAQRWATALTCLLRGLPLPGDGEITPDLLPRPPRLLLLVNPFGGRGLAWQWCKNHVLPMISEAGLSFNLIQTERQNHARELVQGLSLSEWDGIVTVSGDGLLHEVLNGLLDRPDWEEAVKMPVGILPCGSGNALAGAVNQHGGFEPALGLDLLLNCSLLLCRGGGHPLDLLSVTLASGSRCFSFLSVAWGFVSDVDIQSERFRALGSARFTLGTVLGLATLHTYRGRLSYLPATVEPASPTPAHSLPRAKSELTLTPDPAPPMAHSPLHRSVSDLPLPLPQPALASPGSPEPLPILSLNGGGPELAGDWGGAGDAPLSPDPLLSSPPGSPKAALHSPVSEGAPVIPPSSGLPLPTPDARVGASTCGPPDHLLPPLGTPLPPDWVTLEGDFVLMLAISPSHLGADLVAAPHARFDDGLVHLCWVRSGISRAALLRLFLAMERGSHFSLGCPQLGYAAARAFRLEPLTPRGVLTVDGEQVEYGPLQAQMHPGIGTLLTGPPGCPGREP", "conditions": "at 0.1 µM"}, "[3]": {"target": "T1, Sphingosine kinase 2 (Homo sapiens)", "conditions": "at 1 µM"}, "[4]": {"target": "Casein kinase II subunit alpha (Homo sapiens) (UniProt P68400)", "sequence (P68400 whole entry, looked up)": "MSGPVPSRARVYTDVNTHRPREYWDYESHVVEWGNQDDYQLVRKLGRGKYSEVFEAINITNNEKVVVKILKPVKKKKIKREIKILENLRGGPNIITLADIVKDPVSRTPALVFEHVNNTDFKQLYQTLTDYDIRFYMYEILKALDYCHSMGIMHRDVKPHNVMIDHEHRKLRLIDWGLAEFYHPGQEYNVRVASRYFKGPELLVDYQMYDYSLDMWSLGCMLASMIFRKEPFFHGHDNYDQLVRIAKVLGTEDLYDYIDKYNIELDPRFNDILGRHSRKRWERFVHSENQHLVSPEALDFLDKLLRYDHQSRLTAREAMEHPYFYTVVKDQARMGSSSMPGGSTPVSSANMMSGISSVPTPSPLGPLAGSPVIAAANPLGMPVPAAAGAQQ", "conditions": "at 0.1 µM"}, "[5]": {"target": "Casein kinase II subunit alpha (Homo sapiens) (UniProt P68400)", "conditions": "at 1 µM"}, "[6]": {"target": "T2, Inhibitor of nuclear factor kappa-B kinase subunit alpha (Homo sapiens) (UniProt O15111)", "T2 sequence (whole entry)": "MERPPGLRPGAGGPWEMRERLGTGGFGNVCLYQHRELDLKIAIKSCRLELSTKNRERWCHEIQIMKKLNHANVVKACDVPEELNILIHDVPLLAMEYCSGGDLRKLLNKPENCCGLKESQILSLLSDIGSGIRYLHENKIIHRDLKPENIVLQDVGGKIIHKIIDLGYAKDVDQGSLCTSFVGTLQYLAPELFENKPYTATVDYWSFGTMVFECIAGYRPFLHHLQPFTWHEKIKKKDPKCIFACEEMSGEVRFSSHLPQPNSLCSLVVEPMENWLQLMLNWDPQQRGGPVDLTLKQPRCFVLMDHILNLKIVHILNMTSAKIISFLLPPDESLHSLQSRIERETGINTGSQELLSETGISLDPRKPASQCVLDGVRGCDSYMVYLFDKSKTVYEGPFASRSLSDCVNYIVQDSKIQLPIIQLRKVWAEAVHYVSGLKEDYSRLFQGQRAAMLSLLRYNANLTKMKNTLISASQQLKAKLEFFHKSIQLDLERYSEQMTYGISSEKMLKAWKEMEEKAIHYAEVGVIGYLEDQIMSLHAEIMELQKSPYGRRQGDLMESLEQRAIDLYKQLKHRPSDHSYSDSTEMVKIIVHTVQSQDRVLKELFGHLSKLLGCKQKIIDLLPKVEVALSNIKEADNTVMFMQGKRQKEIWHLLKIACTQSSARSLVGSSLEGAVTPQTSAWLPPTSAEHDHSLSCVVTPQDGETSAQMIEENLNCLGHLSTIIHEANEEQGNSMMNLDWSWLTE", "conditions": "at 0.1 µM"}, "[7]": {"target": "T2, Inhibitor of nuclear factor kappa-B kinase subunit alpha (Homo sapiens)", "conditions": "at 1 µM"}, "[8]": {"target": "T3, Inhibitor of nuclear factor kappa-B kinase subunit beta (Homo sapiens) (UniProt O14920)", "T3 sequence (whole entry)": "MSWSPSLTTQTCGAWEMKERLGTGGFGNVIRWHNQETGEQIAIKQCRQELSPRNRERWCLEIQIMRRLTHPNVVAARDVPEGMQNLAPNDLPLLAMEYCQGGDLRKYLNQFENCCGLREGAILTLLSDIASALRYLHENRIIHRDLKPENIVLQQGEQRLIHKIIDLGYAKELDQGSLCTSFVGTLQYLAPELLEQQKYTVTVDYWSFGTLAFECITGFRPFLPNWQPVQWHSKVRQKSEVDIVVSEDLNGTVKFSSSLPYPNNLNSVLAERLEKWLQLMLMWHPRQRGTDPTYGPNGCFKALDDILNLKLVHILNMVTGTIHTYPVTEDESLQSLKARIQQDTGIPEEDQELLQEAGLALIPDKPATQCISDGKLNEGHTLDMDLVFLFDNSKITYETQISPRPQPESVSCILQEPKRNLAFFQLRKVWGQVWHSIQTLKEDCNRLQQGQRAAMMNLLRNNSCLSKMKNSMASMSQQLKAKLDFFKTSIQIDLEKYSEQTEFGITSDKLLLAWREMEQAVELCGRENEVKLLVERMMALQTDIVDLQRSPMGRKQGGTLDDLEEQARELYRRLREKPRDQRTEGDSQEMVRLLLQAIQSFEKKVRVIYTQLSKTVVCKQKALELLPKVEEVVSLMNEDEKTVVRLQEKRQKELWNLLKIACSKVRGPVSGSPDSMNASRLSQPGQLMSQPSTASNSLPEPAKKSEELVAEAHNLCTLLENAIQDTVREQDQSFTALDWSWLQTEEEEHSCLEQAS", "conditions": "at 0.1 µM"}, "[9]": {"target": "T3, Inhibitor of nuclear factor kappa-B kinase subunit beta (Homo sapiens)", "conditions": "at 1 µM"}, "[10]": {"target": "T4, Inhibitor of nuclear factor kappa-B kinase subunit epsilon (Homo sapiens) (UniProt Q14164)", "T4 sequence (whole entry)": "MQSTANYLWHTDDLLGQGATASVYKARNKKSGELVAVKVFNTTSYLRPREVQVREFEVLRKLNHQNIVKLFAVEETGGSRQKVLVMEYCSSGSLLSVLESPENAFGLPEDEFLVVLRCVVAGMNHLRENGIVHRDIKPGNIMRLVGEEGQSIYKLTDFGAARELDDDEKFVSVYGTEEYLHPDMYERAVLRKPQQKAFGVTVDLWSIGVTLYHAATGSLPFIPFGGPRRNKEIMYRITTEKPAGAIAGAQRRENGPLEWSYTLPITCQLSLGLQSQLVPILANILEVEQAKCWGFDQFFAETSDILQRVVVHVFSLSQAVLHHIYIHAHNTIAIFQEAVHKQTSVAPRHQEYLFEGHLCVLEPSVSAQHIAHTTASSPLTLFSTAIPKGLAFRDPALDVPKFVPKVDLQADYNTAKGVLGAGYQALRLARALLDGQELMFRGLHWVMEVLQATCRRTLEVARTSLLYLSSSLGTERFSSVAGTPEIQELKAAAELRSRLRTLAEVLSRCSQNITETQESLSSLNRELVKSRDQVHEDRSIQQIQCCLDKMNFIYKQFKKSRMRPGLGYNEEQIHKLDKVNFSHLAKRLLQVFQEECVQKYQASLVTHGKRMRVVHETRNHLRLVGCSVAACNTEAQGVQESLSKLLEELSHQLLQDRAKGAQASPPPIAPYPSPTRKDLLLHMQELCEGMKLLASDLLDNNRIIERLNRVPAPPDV", "conditions": "at 0.1 µM"}},
  "note": "“And” between values parts separate entries of the source, which are not always exact repeats. Equal values may be shown once.",
  "data": [
    {"smiles": "Nc1nccc(-c2c(-c3ccc(F)cc3)ncn2C2CCNCC2)n1", "values": [
      {"measurement": "inhibition", "setting": "[1]", "value": "5.1% and -0.03%"},
      {"measurement": "inhibition", "setting": "[2]", "value": "0.57% and 0.62%"},
      {"measurement": "inhibition", "setting": "[3]", "value": "1.73% and 0.57%"},
      {"measurement": "inhibition", "setting": "[4]", "value": "0.26% and 2.91%"},
      {"measurement": "inhibition", "setting": "[5]", "value": "18% and 2.93%"},
      {"measurement": "inhibition", "setting": "[6]", "value": "5.16% and -0.81%"},
      {"measurement": "inhibition", "setting": "[7]", "value": "8.44% and 4.4%"},
      {"measurement": "inhibition", "setting": "[8]", "value": "-3.54% and 0.6%"},
      {"measurement": "inhibition", "setting": "[9]", "value": "-2.15% and 0.23%"},
      {"measurement": "inhibition", "setting": "[10]", "value": "-4.18% and 0.25%"}
    ]}
  ]
}
